Source: the OligoGym collection

Molecular target: RNPEPL1
Assay: pooled miR-30 sensor sort-seq; sequence = guide strand
Conditions: shRNA
Also: reference of the scale not given here.

| Sequence | sensor-assay potency score (higher = more potent) |
| --- | --- |
| TTCTCGTAGGTGAACAGGTTCA | -0.738 |
| TTCTGCGGTCCACAGCTGGAAA | -1.5 |
| TAGGTGAACAGGTTCATCAGGT | 0.726 |
| TACAAGAGACAGGCTGTCCTGT | 0.345 |
| TGGCAGGAAGACAATGTCGTAC | -1.01 |
| TCTGTGTCTGCTTCAGCCTTGC | 0.0808 |
| TTGTACTTCTCCACATAGGCTC | -0.15 |
| TAGTACACGAAGCAGTAGCCCT | -0.845 |
| TGAACTTGTACTTCTCCACATA | -0.899 |
| TAGGTCTCGGTGGTGATACGGC | -0.874 |
| TCAGGATAGTAGTCGTTGCGGA | -0.665 |
| TACTTCTCCACATAGGCTCGGA | -0.423 |

Molecular target: ROBO3
Assay: as above
Conditions: shRNA

| Sequence | sensor-assay potency score (higher = more potent) |
| --- | --- |
| TTCGTTGTAATATCTGTCGTCC | 0.714 |
| TTCAGCTGCCGCACTCTCCCGT | -0.447 |
| TTCATCTGGGTGGAGCACCCGC | -0.884 |
| TTGTAATATCTGTCGTCCGGGT | -0.931 |
| TCTTAGCACAGTACTTTGCTGG | -0.938 |
| TTGGGCTTGCACCTTGATCTGG | -0.739 |
| TGTAGGTCCAACATTGTCCAGC | -0.683 |
| TTTCCTTTGGTCTCGCACTGGA | -0.00997 |
| TTTATAAACAAGTCTCAGGTGG | -0.186 |
| TTGTCTTGAACTGGAGGTCATC | -1.28 |
| TTGGCCATTGTCTTGAACTGGA | -0.232 |
| TAGCACAGTACTTTGCTGGCTT | 0.438 |
